# In the library only some 1.6% were active in any assay of this set; here they are far more common.
# IMPase inh: cell-permeable inhibitors of inositol monophosphatase (IMPase) | CHO-M1 cells, IP1 accumulation, HTRF TR-FRET ratio | inhibition (IP1 accumulation), % at 46.1 µM | 120,000 tested, under 10 active | AID 901 | P97697; active = well fitted curve in the direction sought with a large enough effect in the signal ratio, not every such curve was filed as active; inconclusive = small, poorly fitted or top-dose-only effect, or a change in a side signal; inactive = no such curve, though single readings can be large or run the other way; the % refers to the signal ratio;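 note: cells stimulated with carbachol in lithium chloride buffer; plate controls were DMSO basal wells for no effect and reference inhibitor wells for full effect; higher means more IMPase inhibition seen as more IP1 and lower FRET ratio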
# Target sequence (P97697 whole entry, looked up): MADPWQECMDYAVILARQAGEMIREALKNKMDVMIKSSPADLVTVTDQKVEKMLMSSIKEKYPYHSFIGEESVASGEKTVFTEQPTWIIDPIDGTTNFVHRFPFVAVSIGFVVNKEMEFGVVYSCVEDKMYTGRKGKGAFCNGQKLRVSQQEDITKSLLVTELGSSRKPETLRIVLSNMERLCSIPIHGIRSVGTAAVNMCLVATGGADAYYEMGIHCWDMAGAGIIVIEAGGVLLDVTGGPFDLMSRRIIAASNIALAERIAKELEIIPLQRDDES
#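 In this qHTS, compounds (final up to 46 uM) act on CHO-M1 cells that are then activated through the M1 receptor with carbachol, in pH 7.4 buffer containing 50 mM LiCl, for 30 min. IP1 accumulation is quantified by the IP-One immunoassay.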
# HTT cytoprotect: protects HTT-Q103 PC12 cells, measured by ATP | PC12 HTT-Q103 induced, cytoprotection, ATP luminescence, 40 h | Potency, µM (highest dose often 56.4 µM), for the others: cytoprotection (ATP increase), most hits filed as activators | 0.14% of 230,000 active | AID 1471; note: potency is the fitted concentration of half-maximal effect; % of control where 0% means no effect; nearly all actives have a fitted effect of over 45% in size
#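 Compounds were screened for protection of PC12 cells against cell death after tebufenozide induction (100 nM final) of mutant Huntingtin exon 1 (Q103) fused to GFP.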
# LMNA splice mod: modulators of lamin A splicing; 0.01% of 200,000 active; AID 1487; Potency, µM (doses to about 46.1 µM), inactives show at the top dose ratio change, negative = inhibition, hits mostly inhibitors; HeLa LMNA splicing GFP/RFP minigene ratio, 48 h; active = well fitted inhibition curve with a large enough effect in the signal ratio, with a control signal flat, not every such curve was filed as active; inconclusive = small, poorly fitted or top-dose-only effect, or effect the other way, or a change in a side signal; the % refers to the signal ratio; note: potency is the fitted concentration of half-maximal effect; % is set by controls: 0 for no effect and ±100 for the full control effect
#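 S3 HeLa cells stably expressing lamin A-EGFP splicing minigene plus DsRed2, 600 cells/well, 48 h compound exposure at 37C. Laser-scanning cytometry; analysed as GFP (500-530 nm)/RFP (575-640 nm) total intensity ratio; 0.5% DMSO vehicle.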
# IMPase Li cell: cell-permeable IMPase inhibitors with lithium potentiation; CHO-M1 cells, IP1 TR-FRET (IP-One), carbachol + lithium; AID 1457; Potency, µM (highest dose often 59.4 µM), inactives show top-dose activity, negative = IMPase inhibition, most hits filed as inhibitors; 0.35% of 210,000 active;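 note: IP1 builds up when IMPase is blocked and the TR-FRET signal falls; potency is the fitted concentration of half-maximal effect; plate controls were basal vehicle for no effect and high inhibitor control for full effect; nearly all actives have a fitted effect of over 50% in size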
#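 Steps: plate 2000 CHO-M1 cells per well and culture 16–30 h; add compound and lithium; incubate 30 min, 37C; add d2-IP1 tracer and Eu cryptate anti-IP1 antibody in lysis buffer; read after 10 min at room temperature.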
# NPSR antag: antagonists of human neuropeptide S receptor cAMP signaling; CHO-NPSR cells, cAMP TR-FRET, antagonist mode; Potency, µM (doses to about 38.3 µM), for the others: top-dose activity change, negative = inhibition, hits mostly inhibitors; 1% of 220,000 active; AID 1461; note: potency is the fitted concentration of half-maximal effect; % is set by controls: 0 for no effect and ±100 for the full control effect; nearly all actives have a fitted effect of over 50% in size
# Target sequence (Q6W5P4 whole entry, looked up): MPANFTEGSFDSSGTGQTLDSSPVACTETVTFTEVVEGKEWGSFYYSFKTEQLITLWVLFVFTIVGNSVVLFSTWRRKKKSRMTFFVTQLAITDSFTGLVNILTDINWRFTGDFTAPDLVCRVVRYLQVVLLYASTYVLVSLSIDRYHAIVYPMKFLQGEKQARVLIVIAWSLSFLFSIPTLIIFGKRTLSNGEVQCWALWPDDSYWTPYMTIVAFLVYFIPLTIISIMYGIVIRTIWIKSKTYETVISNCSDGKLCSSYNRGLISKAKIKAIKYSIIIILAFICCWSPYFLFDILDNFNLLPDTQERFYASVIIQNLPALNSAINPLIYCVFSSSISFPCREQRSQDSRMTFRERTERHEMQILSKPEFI
# HttQ103 aggreg: mutant huntingtin aggregation inhibition | PC12 HttQ103-GFP aggregates, Acumen cytometry, 40 h | Potency, µM (top dose mostly 46.1 µM), inactives show top-dose activity change, negative = inhibition, most hits filed as inhibitors | 1.1% of 220,000 active; note: potency is the fitted concentration of half-maximal effect; % is set by controls: 0 for no effect and ±100 for the full control effect; nearly all actives have a fitted effect of over 60% in size
#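 Quantitative HTS on tebufenozide-induced (100 nM) PC12 cells stably expressing polyQ103 Huntingtin exon 1–GFP. Reduction of bright GFP aggregates, detected by laser scanning cytometry after lysis, identified actives across the titration.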
# Numbers without * were called inactive; ? = inconclusive; . = no result given; ! = a repeat was not active; [ ] = remark or other dose. Unless noted, calls come from the whole dose curve; as a rule, active = well fitted curve in the direction sought with a large enough effect; inconclusive = small, poorly fitted or top-dose-only effect, or another doubt; inactive = no such curve, though single readings can be large; an effect the other way counts as inactive or inconclusive.
SMILES,IMPase inh,HTT cytoprotect,LMNA splice mod,IMPase Li cell,NPSR antag,HttQ103 aggreg
COc1ccc(N2C(=O)c3ccccc3NC2c2ccc(OC)c(CSc3ccccn3)c2)cc1 (stereo not given),?,-51.7%,3.0%,?,12.6µM*,-5.2%
O=C1c2ccccc2C(=O)c2c(Nc3ccc(CCO)cc3)ccc(O)c21,.,9.6%[10 µM],?,.,?,16.6%[9.22 µM]
O=C(O)c1ccccc1C(=O)Nc1cc2c(cc1Br)-c1ccccc1C2=O,.,-14.7%[10 µM],.,6.3%,.,.
COc1ccccc1[C@H]1C(c2ccc(F)cc2)=NN(c2ccccc2)[C@@H]1CO,.,-170.2%,.,?,.,.
CCCc1nc2ccccc2c(=O)n1/N=C/c1c(C)[nH]n(-c2ccc(C)cc2)c1=O,0.4,-5.6%[0.074 µM],?,-11.2%[38.3 µM],-10.5%[46.1 µM],17.8µM*
Cc1ccc(S(=O)(=O)NCC(=O)NCc2ccncc2)cc1,10.3,14.0%[10 µM],2.6%,3.6%,2.9%,-4.7%
O=C(Nc1nnc(C2CC2)s1)C1COc2ccccc2O1 (stereo not given),.,-58.5%[10 µM],-5.6%[46 µM],-0.8%,-7.8%,-14.1%
Cc1ccccc1-c1ccc2ncnc(-n3ccnc3)c2c1,.,1µM*,?,10.5%,.,.
Clc1ccc2c(c1)C(N1CCNCC1)=Nc1ccccc1O2,11.1,0.355µM*!,?,22.0%,?,4.3%
Cc1cc(C)nc(SCC(=O)N/N=C/c2cc(C)n(-c3ccccc3C)c2C)n1,.,.,?,7.8%,-3.3%,?
COc1ccc(C(=O)NNC(=S)NC(=O)c2cc(-c3ccccc3)nc3ccccc23)cc1,?,?,0.3%,11.4%[38.3 µM],-3.4%[46.1 µM],28.2µM*
Cc1ccc(-c2oc3ccccc3c(=O)c2O)cc1,-10.8,-13.0%,?,5.0%[38.3 µM],2.8%[46.1 µM],11.2µM*
C[n+]1c2n(c3ccccc31)N=C(c1ccc(Br)cc1)CS2,8.7,-11.9%[10 µM],-21.2%,18.0%,-0.5%[46.1 µM],31.6µM*
COc1cc(NC(C)CCCN)c2ncccc2c1 (stereo not given),.,15.7%,.,23.2%,.,.
O=[N+]([O-])c1ccc(-c2c(O)c3ccccc3c3nc4ccccc4nc23)cc1,.,-17.8%,?,-6.2%,5.5%,7.08µM*
O=C(O)[C@@H]1CCCN[C@H]1C(=O)O,0.9,?,.,.,.,.
FC(F)(F)C(F)(F)C(F)(F)C(F)(F)C(F)(F)C(F)(F)C(F)(F)C(F)(F)Br,.,-19.0%,?,.,.,11.8%
CCOc1ccc(/C=C/[N+](=O)[O-])c2ccccc12,13.2,-74.1%,?,19.1%[38.3 µM],10µM*,-0.4%
Cc1[nH]c2ccccc2c1/C=N/NS(=O)(=O)c1ccccc1,.,.,.,11.1%,-9.8%,-13.5%
CCOC(=O)N1CC=C2C(C#N)=C(N)C(C#N)(C#N)[C@H](c3ccsc3)[C@H]2C1,2.0,-25.2%,-5.0%,-3.0%[38.3 µM],-7.2%[46.1 µM],0.562µM*
CCOC(=O)c1cc(CC)sc1NC(=O)C1CC(=O)NN1Cc1ccccc1 (stereo not given),-4.3,0.0%[10 µM],-0.2%,.,-13.3%[46.1 µM],10µM*
Cc1ccc(-c2cccc(C3CC=CC4C3C(=O)N(Cc3ccccc3)C4c3ccc4ccccc4c3)c2)cc1 (stereo not given),.,-29.6%[10 µM],.,.,-13.6%,-35.9%[9.22 µM]
Cc1ccc(C)c(S(=O)(=O)NCc2ccncc2)c1,1.9,-15.1%,10.2%,15.7%[38.3 µM],10.5%[46.1 µM],10µM*
CC(C)(C)c1ccc(-c2nnc(SCCC#N)n2C2CCCC2)cc1,3.2,26.5%[1.9 µM],-21.0%,47.4%[38.3 µM],-27.3%[46.1 µM],11.2µM*
CCCCCCCCCCn1ccc(=N)cc1,.,-63.8%[10 µM],.,.,7.94µM*,?
SMILES,IMPase inh,HTT cytoprotect,LMNA splice mod,IMPase Li cell,NPSR antag,HttQ103 aggreg
O=C(Nc1ccc(Br)cc1Cl)NC1CC1,.,-19.2%,.,4.6%,-26.2%,17.8µM*
CC(C)N(C(=O)COC(=O)c1ccccc1C(=O)c1ccc(Cl)c([N+](=O)[O-])c1)C(C)C,.,-26.2%,.,22.2%,?,?
O=C(NCc1ccco1)c1nc2c(nnn2Cc2cccc(Cl)c2)c(=O)[nH]1,3.3,4.47µM*,-1.4%,1.4%[38.3 µM],-13.9%[46.1 µM],-9.1%
CC(C)C[C@@H](CC(=O)N[C@@H](CCCN)CC(=O)N[C@@H]1CCNC[C@H]1C(=O)N[C@H](CC(=O)N[C@@H](CCC(=O)O)CC(=O)O)Cc1ccccc1)NC(=O)[C@@H]1CNCC[C@H]1N,.,3.3%[1.9 µM],.,12.1%,.,.
NS(=O)(=O)c1ccc(NC(=S)NC(=O)c2ccc(-c3ccccc3)cc2)cc1,-6.7,-12.8%[10 µM],-14.9%,11.2µM*,4.0%,9.7%
Cc1ccc(OCC(=O)N2CC(C)OC(C)C2)c([N+](=O)[O-])n1 (stereo not given),.,0.0501µM*,?,2.0%,20.3%,2.6%
CC1=C(C#N)C(NC(=O)C2CC2)(C(F)(F)F)C(=O)N1 (stereo not given),0.9,-55.0%[10 µM],-1.9%,18.0%[38.3 µM],-3.2%[46.1 µM],0.316µM*
c1ccc2c(c1)oc1c(Nc3ccc4c(c3)OCO4)ncnc12,1.1,-29.4%,13.4%,-17.6%[38.3 µM],-9.0%[46.1 µM],-14.1%
Cc1c(C(=O)N(C)Cc2ccccc2)oc2ccc(S(=O)(=O)N3CCCC3)cc12,7.0,-77.1%,?,-1.9%[38.3 µM],?,11.2µM*
Cc1ccc2nc(Cl)c3nnnn3c2c1,.,-97.5%[10 µM],.,2.2%,2.7%,3.55µM*
CO[C@H](C(=O)[C@@H](O)[C@@H](C)O)C1Cc2cc3cc(O[C@H]4C[C@@H](O[C@H]5C[C@@H](O)[C@H](O)[C@@H](C)O5)[C@@H](O)[C@@H](C)O4)c(C)c(O)c3c(O)c2C(=O)[C@H]1O[C@H]1C[C@@H](O[C@H]2C[C@@H](O[C@H]3C[C@](C)(O)[C@H](O)[C@@H](C)O3)[C@H](O)[C@@H](C)O2)[C@H](O)[C@@H](C)O1 (stereo not given in full),.,-63.1%,.,.,.,0.224µM*
COc1ccc2c(c1)O[C@@H](c1cccc(C(F)(F)F)c1)[C@H](OC(=O)Nc1cc(OC)c(OC)c(OC)c1)C2=O,.,.,.,5.7%,.,.
CCCCCc1cc(=O)oc2c(C(CCN3CCCC(C)C3)c3cc(OC)c(OC)c(OC)c3)c(OC)cc(OC)c12 (stereo not given),.,-28.1%[10 µM],.,.,6.31µM*,-8.6%[9.22 µM]
O=C(O)[C@H]1CCCC[C@@H]1C(=O)Nc1nc2ccccc2[nH]1,.,4.0%[10 µM],.,-13.5%,.,.
Cc1nn(-c2ccccc2)c(N)c1Sc1cccc([N+](=O)[O-])c1,.,18.3%[10 µM],?,12.3%,-34.2%,-15.7%

# High-throughput results from PubChem BioAssay.
